In PubChem BioAssay (NCATS):
A number with no mark means an inactive call. Records with an inconclusive call do not appear. Entries that show only a call come without a potency. The source made the active and inactive calls. The call rests on the fitted dose curve; in most records, active means well fitted curve in the direction sought with a large enough effect; inconclusive means small, poorly fitted or top-dose-only effect, or another doubt; inactive means no such curve, though single readings can be large; an effect the other way counts as inactive or inconclusive. *1 amine or outer side, *2 acyl side, *3 side chain or, on linkers, in order; H or OH if unused. Where a SMILES comes first, the peptide text is derived from it. Bridges are numbered along the chain shown (N, C = ends). [ ]: non-standard residue; d: D form. The star is where a group is joined. pTerphenylCO(4''-OnC5H11) = CCCCCOc1ccc(-c2ccc(-c3ccc(C(=O)*)cc3)cc2)cc1; Orn(4R-OH,5R-OH) = O=C([C@H](C[C@@H](O)[C@@H](O)N[*:3])N[*:1])[*:2]; hTyr(3S-OH,4S-OH) = N[C@H](C(=O)O)[C@H](O)[C@@H](O)c1ccc(O)cc1; Pro(3S-OH,4S-Me) = C[C@H]1CN[C@H](C(=O)O)[C@H]1O; Hyp = O=C(O)[CH]1C[CH](O)CN1; Phe(ol) = N[CH](CO)Cc1ccccc1; Iva = CC[C](C)(N)C(=O)O; Aib = CC(C)(N)C(=O)O

How the values were obtained:
[1] = target: Phospholipid hydroperoxide glutathione peroxidase GPX4 (Homo sapiens) (UniProt P36969); assay: Primary qHTS Assay for Inhibitors of Recombinant Selenoprotein Glutathione Peroxidase 4 (GPX4) (AID 1845192); conditions: recombinant GPX4, GR-coupled NADPH fluorescence, 15 min; series mostly up to 50 µM; further: nearly all actives have a fitted effect of over 65% in size
In short: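 qHTS, GR-coupled: GPX4 200 nM + cpd 30 min RT → GSH 1 mM, NADPH 0.5 mM, GR 100 nM → CHP 0.5 mM start; fluor 340/450 at t0 and t15 min; no-enzyme wells as control.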

[2] = target: Luciferin 4-monooxygenase (Photinus pyralis) (UniProt P08659); assay: Primary firefly luciferase (FLuc) qHTS assay for identification of artifact compounds. (AID 1845220); conditions: purified firefly luciferase, luminescence, 5 min; series mostly up to 54.1 µM; further: nearly all actives have a fitted effect of over 60% in size
In short: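 In this counter-screen for luciferase artifacts, test compounds met substrate (10 uM each luciferin and ATP) before 10 nM enzyme started the reaction. Light output was measured 5 min later.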

[3] = Primary fluorescence-based thiol-reactive (MSTI) qHTS assay for identification of artifact compounds. (AID 1845221); conditions: MSTI thiol-reactivity probe, 1 h; series mostly up to 53.8 µM; further: nearly all actives have a fitted effect of over 65% in size; further: potency means the concentration at half of the fitted maximal effect;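 on activity change, negative = thiol reactive: thiol-reactive compounds lower the probe fluorescence signal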
In short: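 In PBS pH 7.4 with 2% DMSO, each compound met 4 uM MSTI for one hour at ambient temperature, shielded from light, before fluorescence detection.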

[4] = tested on: Nanoluciferase (engineered Oplophorus gracilirostris luciferase); assay: Primary Nanoluciferase (NLuc) qHTS assay for identification of artifact compounds. (AID 1845222); conditions: NLuc-conditioned medium, Nano-Glo luminescence, 5 min; series mostly up to 54.1 µM;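 further: NLuc secreted into diluted conditioned medium of S16 cells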
In short: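 Using secreted nanoluciferase in S16 culture medium (0.22 um filtered, 1:55 dilution), compounds were preincubated 15 min at RT. Signal was generated with Nano-Glo reagent (1:100) over 5 min.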

[5] = Primary redox qHTS assay for identification of artifact compounds. (AID 1845223); conditions: Amplex Red/HRP redox cycling with DTT, fluorescence; series mostly up to 53.8 µM; further: potency means the concentration at half of the fitted maximal effect
In short: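 Redox-cycling detection via DTT (250 uM final) oxidation coupled to Amplex Red (25 uM)/HRP (250 mU/mL) in HBSS. 15 min preincubation plus 30 min after DTT, room temperature. Ex/Em 525/598 nm; 4-parameter Hill fit against DMSO and 10 uM DA3003.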

Phospholipid hydroperoxide glutathione peroxidase GPX4 (Homo sapiens), sequence (P36969 whole entry, looked up): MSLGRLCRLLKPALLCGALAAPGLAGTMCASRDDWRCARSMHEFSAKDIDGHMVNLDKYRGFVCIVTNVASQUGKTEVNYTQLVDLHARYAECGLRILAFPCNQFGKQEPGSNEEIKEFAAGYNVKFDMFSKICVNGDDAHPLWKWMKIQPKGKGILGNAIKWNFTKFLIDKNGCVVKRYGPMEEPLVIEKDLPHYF

Compound: CCn1c(N)c(C(=O)NC)c(=O)c2ccc(C#CC(C)(O)COC)nc21 (stereo unspecified)
- Potency [1]: inactive
- Potency [2]: inactive
- Potency [3]: inactive
- Potency [4]: inactive
- Potency [5]: inactive

Compound: O=C(Nc1ccc(-c2ccnc(Nc3ccc(N4CCOCC4)cc3)n2)cc1)C1CCCN1 (stereo unspecified)
- Potency [1]: inactive
- Potency [2]: inactive
- Potency [3]: 11.9 µM (active)
- Potency [4]: inactive
- Potency [5]: inactive

Compound: CNC1CN(c2ccc3c(=O)c(C(=O)O)cn(-c4nccs4)c3n2)CC1OC (stereo unspecified)
- activity change, negative = inhibition [1]: -2.33% [at 9.73 µM]
- activity change, negative = inhibition [2]: -6.28% [at 11.6 µM]
- activity change, negative = thiol reactive [3]: -3.65% [at 11.5 µM]
- activity, negative = inhibition [4]: -7.32% [at 11.6 µM]
- redox activity (% of DA3003) [5]: -6.95% [at 11.5 µM]

Compound: CC[C@H]1OC(=O)[C@H](C)[C@@H](O[C@H]2C[C@@](C)(OC)[C@@H](O)[C@H](C)O2)[C@H](C)[C@@H](O[C@H]2O[C@H](C)C[C@H](N(C)C)[C@H]2O)[C@](C)(O)C[C@@H](C)C(=O)[C@H](C)[C@@H](O)[C@]1(C)O
- Potency [1]: inactive
- Potency [2]: inactive
- Potency [3]: inactive
- Potency [4]: inactive
- Potency [5]: inactive

Compound: O=C(O)CSc1cc(NS(=O)(=O)c2ccc(Br)cc2)c2ccccc2c1O
- Potency [1]: inactive
- Potency [2]: inactive
- Potency [3]: 0.474 µM (active)
- Potency [5]: 5.32 µM (active)

Compound: CN(CC1COCCO1)S(=O)(=O)Nc1ccc2ccc3ncc(-c4cnn(C)c4)cc3c(=O)c2c1 (stereo unspecified)
- Potency [1]: inactive
- Potency [2]: inactive
- Potency [3]: inactive
- Potency [4]: inactive
- Potency [5]: inactive

Compound: CC(C)C[C@@H]1NC(=O)[C@@H]2C[C@@]34C[C@@H]5[C@@]6(C)CCCC(C)(C)C6CC[C@@]5(C)N(c5ccccc53)[C@H]4N2C1=O (stereo partly specified)
- Potency [1]: inactive
- Potency [2]: inactive
- Potency [3]: inactive
- Potency [4]: inactive
- Potency [5]: inactive

Compound: Cc1ccc(C)c(-c2cc(C(F)(F)F)nn2-c2ccc(S(N)(=O)=O)cc2)c1
- Potency [1]: inactive
- Potency [2]: inactive
- Potency [3]: inactive
- Potency [4]: inactive
- Potency [5]: inactive

Compound: CN(C)C(CCOc1cccc2ccccc12)c1ccccc1 (stereo unspecified)
- Potency [1]: inactive
- Potency [2]: inactive
- Potency [3]: inactive
- Potency [4]: inactive

Compound: CO[C@H]1O[C@@H]2O[C@@]3(C)CCC4[C@H](C)CCC([C@H]1C)[C@]42OO3 (stereo partly specified)
- Potency [1]: inactive
- Potency [2]: inactive
- Potency [3]: inactive
- Potency [4]: inactive
- Potency [5]: inactive

Compound: CCNC1(C(N)=O)CCN(c2ncnc3c2nc(-c2ccccc2Cl)n3-c2ccc(Cl)cc2)CC1
- Potency [1]: inactive
- Potency [2]: inactive
- Potency [3]: inactive
- Potency [4]: inactive
- Potency [5]: inactive

Compound: Cc1c(NC(=O)OCC2COCCN2)cn2ncnc(Nc3ccc4c(cnn4Cc4cccc(F)c4)c3)c12 (stereo unspecified)
- Potency [1]: inactive
- Potency [2]: inactive
- Potency [3]: inactive
- Potency [4]: inactive
- Potency [5]: inactive

Compound: Cc1cc(OCCCS(C)(=O)=O)cc(C)c1-c1cccc(COc2ccc(C3=CC(=O)NS3=O)cc2)c1 (stereo unspecified)
- Potency [1]: inactive
- Potency [2]: inactive
- Potency [3]: inactive
- Potency [4]: inactive
- Potency [5]: inactive

Compound: CC(OC1OCCN(Cc2n[nH]c(=O)[nH]2)C1c1ccc(F)cc1)c1cc(C(F)(F)F)cc(C(F)(F)F)c1 (stereo unspecified)
- Potency [1]: inactive
- Potency [2]: inactive
- Potency [3]: inactive
- Potency [4]: inactive
- Potency [5]: inactive

Compound: CC(NCCCc1cccc(C(F)(F)F)c1)c1cccc2ccccc12 (stereo unspecified)
- Potency [1]: inactive
- Potency [2]: inactive
- Potency [3]: inactive
- Potency [4]: inactive
- Potency [5]: inactive

Compound: CCC(C)(NC(=O)C(CCC(N)=O)NC(=O)C1CC(O)CN1C(=O)C(C)(C)NC(=O)C(C)(C)NC(=O)C(CC(C)C)NC(=O)CNC(=O)C(NC(=O)C(C)(C)NC(=O)C(C)(C)NC(=O)C(C)(C)NC(=O)C(Cc1ccccc1)NC(C)=O)C(C)C)C(=O)N1CC(O)CC1C(=O)NC(C)(C)C(=O)NC(CO)Cc1ccccc1 (stereo unspecified) (Ac-F[Aib][Aib][Aib]VGL[Aib][Aib][Hyp]Q[Iva][Hyp][Aib][Phe(ol)]; configuration not given here)
- activity change, negative = inhibition [1]: -5.56% [at 9.73 µM]
- activity change, negative = inhibition [2]: -5.79% [at 11.6 µM]
- activity change, negative = thiol reactive [3]: 0.987% [at 11.5 µM]
- activity, negative = inhibition [4]: -0.795% [at 11.6 µM]
- redox activity (% of DA3003) [5]: 15.7% [at 11.5 µM]

Compound: CN(C)CCC(CSc1ccccc1)Nc1ccc(S(=O)(=O)NC(=O)c2ccc(N3CCN(Cc4ccccc4-c4ccc(Cl)cc4)CC3)cc2)cc1[N+](=O)[O-] (stereo unspecified)
- Potency [1]: inactive
- Potency [2]: inactive
- Potency [3]: 2.12 µM (active)
- Potency [4]: inactive
- Potency [5]: inactive

Compound: CC1=C(c2ccc(NC(=O)c3c(F)cccc3F)cc2)CN(c2nccs2)CC1
- Potency [1]: inactive
- Potency [2]: inactive
- Potency [3]: inactive
- Potency [4]: inactive
- Potency [5]: inactive

Compound: CC(=O)O[C@@]12CO[C@@H]1C[C@H](O)[C@@]1(C)C(=O)[C@H](O)C3=C(C)[C@@H](OC(=O)[C@H](O)[C@@H](NC(=O)OC(C)(C)C)c4ccccc4)C[C@@](O)([C@@H](OC(=O)c4ccccc4)C12)C3(C)C (stereo partly specified)
- Potency [1]: inactive
- Potency [2]: inactive
- Potency [3]: inactive
- Potency [4]: inactive
- Potency [5]: inactive

Compound: Cc1cc(OCCCS(C)(=O)=O)cc(C)c1-c1cccc(COc2ccc3c(c2)OCC3CC(=O)O)c1 (stereo unspecified)
- Potency [1]: inactive
- Potency [2]: inactive
- Potency [3]: inactive
- Potency [4]: inactive
- Potency [5]: inactive

Compound: COCC(c1ccc(C(F)(F)F)cc1)N1CCN(C2(C)CCN(C(=O)c3c(C)ncnc3C)CC2)CC1C (stereo unspecified)
- Potency [1]: inactive
- Potency [2]: inactive
- Potency [3]: inactive
- Potency [4]: inactive

Compound: CCCCCOc1ccc(-c2ccc(-c3ccc(C(=O)N[C@H]4C[C@@H](O)[C@@H](O)NC(=O)[C@@H]5[C@@H](O)[C@@H](C)CN5C(=O)[C@H]([C@@H](C)O)NC(=O)[C@H]([C@H](O)[C@@H](O)c5ccc(O)cc5)NC(=O)[C@@H]5C[C@@H](O)CN5C(=O)[C@H]([C@@H](C)O)NC4=O)cc3)cc2)cc1 ({pTerphenylCO(4''-OnC5H11)}-[Orn(4R-OH,5R-OH)]T[Hyp][hTyr(3S-OH,4S-OH)]T[Pro(3S-OH,4S-Me)]; lactam 1-C)
- Potency [1]: inactive
- Potency [2]: inactive
- Potency [3]: inactive
- Potency [4]: inactive
- Potency [5]: inactive

Compound: O=C(c1ccc(F)cc1)N1CCCC(c2nc(-c3ccc(F)cc3)no2)C1 (stereo unspecified)
- Potency [1]: inactive
- Potency [2]: inactive
- Potency [3]: inactive
- Potency [5]: inactive

Compound: CCC/C=C/c1cc2c(C=O)c(O)c(CC=C(C)C)cc2o1
- Potency [1]: inactive
- Potency [2]: inactive
- Potency [3]: 23.8 µM (active)
- Potency [4]: inactive
- Potency [5]: inactive

Compound: CC[C@@H](Nc1c(Nc2cccc(C(=O)N(C)C)c2O)c(=O)c1=O)c1cc(C(C)C)co1
- Potency [1]: inactive
- Potency [2]: inactive
- Potency [3]: 2.38 µM (active)
- Potency [4]: inactive
- Potency [5]: inactive
